The source made the active and inactive calls.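 How the source made its calls: active means compounds lowering absorbance whose fitted half-effect dose is at most twice the highest valid tested dose; inconclusive means flat fit between 30 and 70% inhibition, or poor fit; inactive means the rest, including opposite-direction activity.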
Molecular target: Protein disulfide-isomerase A6 (Homo sapiens) (UniProt Q15084)
Assay: inhibitors of ERp5 insulin reduction – biochemical, insulin aggregation absorbance, dry powder samples, selectivity assay for PDI inhibitor antithrombotic project, dose response (AID 624320)
Conditions: absorbance 650 nm, 120 min; series mostly up to 18 µM

Chain of Protein disulfide-isomerase A6 (Homo sapiens) (Q15084 whole entry, looked up): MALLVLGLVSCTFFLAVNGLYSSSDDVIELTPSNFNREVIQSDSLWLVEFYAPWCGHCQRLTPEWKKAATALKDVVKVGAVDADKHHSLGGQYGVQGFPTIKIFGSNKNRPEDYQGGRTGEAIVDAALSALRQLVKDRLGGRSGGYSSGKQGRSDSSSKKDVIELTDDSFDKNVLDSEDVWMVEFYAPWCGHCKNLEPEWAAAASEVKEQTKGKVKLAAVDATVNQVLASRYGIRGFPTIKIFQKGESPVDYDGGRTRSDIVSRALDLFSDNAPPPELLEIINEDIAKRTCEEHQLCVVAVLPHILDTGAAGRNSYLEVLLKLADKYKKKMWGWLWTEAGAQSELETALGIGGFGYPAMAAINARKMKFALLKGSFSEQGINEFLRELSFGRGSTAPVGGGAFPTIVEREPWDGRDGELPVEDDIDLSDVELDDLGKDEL

**Q.** Which outcome does the source give for `C[C@H]1CN([C@@H](C)CO)C(=O)c2cccc(NS(C)(=O)=O)c2O[C@H]1CN(C)Cc1ccc(Oc2ccccc2)cc1` here?
**A.** Its outcome is “inactive”.
